Measurements from PubChem BioAssay AID2568 (National Center for Advancing Translational Sciences (NCATS), 2010).
Several values for one entry are separate records, joined by “and”; a condition that tells them apart may be missing. Equal entries are not always repeated. Inconclusive results are not listed. Values without a mark were called inactive. Activity calls are given as the source filed them. Calls follow the shape of the full dose curve.

Biological target: Neuropeptide S receptor (Homo sapiens) (UniProt Q6W5P4)
Assay: Confirmation Concentration-Response Assay for Antagonists of the Neuropeptide S Receptor: cAMP Signal Transduction, SAR for Probe
Conditions: CHO-NPSR cells, cAMP TR-FRET, antagonist mode; series mostly up to 47.8 µM; activity change, negative = inhibition: at the top concentration
Description: NIH Chemical Genomics Center [NCGC] NIH Molecular Libraries Probe Production centers Network [MLPCN] MLPCN Grant: X01-DA026210-01 Assay Submitter (PI): Heilig, Markus Alexander NCGC Assay Overview: Neuropeptide S receptor (NPSR), previously known as GPR154, is a recently de-orphanized G protein coupled receptor. Its endogenous ligand is the 20 amino acids peptide Neuropeptide S (NPS). […] NPS and its receptor are found in various tissues. Specifically they are highly expressed in brain areas that have been implicated in modulation of arousal, stress and anxiety. Central administration of NPS in mice produces an unusual profile of activity by inducing wakefulness and arousal, while at the same time suppressing anxiety. Therefore, NPSR may represent a novel drug target for the treatment of sleep and anxiety disorders. To identify NPSR antagonists, we developed a cell-based cAMP assay. NPS can stimulate the production of cAMP in Chinese hamster ovary cells stably expressing NPS receptor. This change in intracellular cAMP level can be detected by a homogeneous LANCE cAMP assay based on the TR-FRET (time resolved fluorescence resonance energy transfer) between a europium-labeled cAMP tracer complex and a cAMP-specific antibody labeled with Alexa Fluor 647. The europium-labeled cAMP tracer complex is formed by the tight interaction between Biotin-cAMP (b-cAMP) and streptavidin labeled with Europium-W8044 chelate (Eu-SA). Light pulse at 320 nm excites the europium of the cAMP tracer and the energy emitted is transferred to the Alexa molecule bound to the cAMP antibody, generating a TR-FRET signal at 665 nm. Residual energy from the europium will produce a light at 620 nm. The native unlabeled cAMP from cell lysates competes with the europium-cAMP tracer for antibody binding and reversely reduces the emission signal of Alexa by interrupting FRET between the two labeled molecules. Both emission signals from the FRET donor (620 nm) and the acceptor (665 nm) can be detected by a plate reader in the TRF mode. Expression of result in fluorescence ratio (665 nm/620 nm) helps to normalize differences due to cell density and reagent dispensing. This assay was successfully optimized to a 1536-well plate format. Select compounds from the primary screen (AID 1461) were chosen for confirmation based on potency, efficacy, SAR, and activity across other assays in PubChem and at NCGC. Other compounds are analogs of active compounds from the primary screen.
NCGC Assay Protocol Summary: A Chinese hamster ovary (CHO) cell line stably expressing the NPS receptor (CHO-NPSR) was obtained from Dr. Heilig lab at NIAAA and maintained in F-12 Kaighn's media (Invitrogen, Carlsbad, CA, 21127) supplemented with 10 % FBS, 100 units/ml penicillin, 100 ug/ml streptomycin and 250 ug/ml geneticin at 37C, 5% CO2 in a humidified atmosphere. Before the assay, aliquots of cells were frozen and stored at -135C. The assay was performed in 1536-well format. Data are reported for both the ratio of the two emission wavelengths, and also for the component 'donor' channel, Em2=620. […] IC50 values were determined from concentration-response data modeled with the standard Hill equation. NPS 1536-well assay protocol: (1) Fresh or frozen CHO-NPSR cells were suspended in F-12 Kaighn's media supplemented with 10 % FBS, 100 units/ml penicillin and 100 ug/ml streptomycin. Cells were plated at 4 ul/well (1200 cells) to white, tissue culture treated 1536-well plates, and then cultured at 37C, 5 % CO2 for 16 to 30 hours. (2) Add 23 nl/well of compound in DMSO solution. The final titration for each compound was between 0.6 nM and 46 uM. (3) Add 1 ul of stimulation reagent (1X HBSS buffer, 5 mM HEPES, 0.1% BSA, 500 uM RO-201724 (Sigma-Aldrich, B8279), 1.5% Alexa 647-labeled anti-cAMP antibody (from Perkin Elmer), 100 nM NPS) (4) Incubation at 37C, 5 % CO2 for 60 min. (5) Add 1 ul/well detection reagent. […]

Chain of Neuropeptide S receptor (Homo sapiens) (Q6W5P4 whole entry, looked up): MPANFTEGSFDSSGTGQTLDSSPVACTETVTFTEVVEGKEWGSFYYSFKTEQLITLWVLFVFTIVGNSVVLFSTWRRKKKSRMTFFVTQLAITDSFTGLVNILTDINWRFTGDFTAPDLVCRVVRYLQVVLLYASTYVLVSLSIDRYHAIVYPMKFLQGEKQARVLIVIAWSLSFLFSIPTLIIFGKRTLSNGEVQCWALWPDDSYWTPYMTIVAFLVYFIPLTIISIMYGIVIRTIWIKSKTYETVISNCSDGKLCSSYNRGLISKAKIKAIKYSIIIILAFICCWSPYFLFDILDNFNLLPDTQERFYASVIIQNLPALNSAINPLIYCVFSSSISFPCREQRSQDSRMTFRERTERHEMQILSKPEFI

Row | Compound | Potency | activity change, negative = inhibition [%]
1 | Cc1c(P(=S)(c2ccccc2)c2ccccc2)[n+]2ccccc2n1CCCc1ccccc1 | 0.772 µM (active) | 
2 | Cc1c(P(=S)(c2ccccc2)c2ccccc2)c2ccccc2n1C | 31.5 µM (active) | 
3 | Cc1c(P(=S)(c2ccccc2)c2ccccc2)[n+]2ccccc2n1Cc1ccccc1 | 1.99 µM (active) | 
4 | Cc1c(P(=S)(c2ccccc2)c2ccccc2)[n+]2ccccc2n1C/C=C/c1ccccc1 | 0.387 µM (active) | 
5 | Cc1c(P(=S)(c2ccccc2)c2ccccc2)[n+]2ccccc2n1C | 2.23 µM (active) and 4.87 µM (active) | 
6 | Cc1[nH]c2ccccc2c1P(=S)(c1ccccc1)c1ccccc1 | 39.7 µM (active) | 
7 | Cn1c(-c2ccccc2)c(P(=S)(c2ccccc2)c2ccccc2)c2ccccc21 |  | -21
8 | S=P(c1ccccc1)(c1ccccc1)c1c[n+](Cc2ccccc2)c2ccccn12 | 9.96 µM (active) | 
9 | Cc1c(P(=S)(c2ccccc2)c2ccccc2)[n+]2ccccc2n1CCc1ccccc1 | 2.5 µM (active) | 
10 | S=P(c1ccccc1)(c1ccccc1)c1c(-c2ccccc2)[nH]c2ccccc12 | 31.5 µM (active) | 
11 | Cc1nc2ccccn2c1P(=S)(c1ccccc1)c1ccccc1 | 25 µM (active) | 
